Bioassay records deposited in PubChem by several laboratories.
VHR inh abs: blocks human VHR1 dual specificity phosphatase; recombinant VHR phosphatase, pNPP absorbance; inhibition, % at 13.3 µM; 290,000 compounds, 0.52% hits; AID 1654; in the data active = inhibition above about 50%
Target sequence (P51452 whole entry, looked up): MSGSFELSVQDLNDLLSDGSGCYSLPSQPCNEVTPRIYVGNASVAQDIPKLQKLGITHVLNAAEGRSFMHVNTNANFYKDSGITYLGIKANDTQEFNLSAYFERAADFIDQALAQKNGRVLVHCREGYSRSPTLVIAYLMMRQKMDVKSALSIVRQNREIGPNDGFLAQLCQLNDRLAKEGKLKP
PrPC TRFRET: inhibitors of human cell surface prion protein PrPC. inhibition, % at 13.8 µM. TR-FRET read-out. 370,000 compounds, 0.43% hits. P04156; in the data active = inhibition above about 24%; also: 0% = median of the test wells and 100% = reference compound wells
SARS 3CLpro inh: SARS-CoV 3CLpro protease inhibition; recombinant SARS-CoV 3CLpro, quenched FRET peptide cleavage; inhibition, % at 6 µM; 290,000 compounds, 0.14% hits; in the data active = inhibition above about 12%
BJeLR viability: BJeLR cell viability loss; BJeLR (HRASV12) viability, CellTiter-Glo ATP luminescence, 48 h; inhibition, % (no concentration beside the values); 300,000 compounds, 0.17% hits; AID 1554; in the data active = inhibition above about 50%
Numbers without * were called inactive. A selection: hits, their analogues and other compounds. The true share with any hit is near 1.1%.

C/C(=N\NC(=O)c1ccccc1Cl)c1ccccn1 was read as VHR inh abs 16, PrPC TRFRET -1, SARS 3CLpro inh -5 and BJeLR viability 48.
COc1ccc(C(C(=O)NC2CCCCC2)N(C(=O)CCl)c2ccc(C)cc2)cc1 (stereo unspecified) was read as VHR inh abs -4, PrPC TRFRET 6, SARS 3CLpro inh 5 and BJeLR viability 135*.
O=C1NN(c2cccc(Br)c2)C(=O)/C1=C/c1ccc(-c2cc([N+](=O)[O-])ccc2O)o1 was read as VHR inh abs 91*, SARS 3CLpro inh 2 and BJeLR viability -13.
COc1ccc(S[C@]2(C(=O)N(C)C)CC(=O)N(S(=O)(=O)c3ccc(F)cc3)[C@@H]2c2ccc(OC)cc2)cc1 was read as PrPC TRFRET -9.
N#C/C(=C\c1ccc(-c2ccccc2)o1)C(=O)Nn1cnnc1 was read as VHR inh abs 57*, PrPC TRFRET -14, SARS 3CLpro inh 3 and BJeLR viability -8.
`O=C(NCc1cccnc1)/C(=C/c1ccc(Cl)cc1)NC(=O)c1ccccc1` gave VHR inh abs 11, PrPC TRFRET -7, SARS 3CLpro inh 0 and BJeLR viability -5.
For Cc1cccn2c(=O)c3cc(C(=O)NCCN4CCOCC4)c(=N)n(CCCN4CCOCC4)c3nc12 the results were VHR inh abs 55*, PrPC TRFRET -37, SARS 3CLpro inh -6 and BJeLR viability 4.
`COc1cc(C#Cc2c(-c3cncn3C)n(C)c3ccc(-c4ccc(OC)nc4)cc23)cc(OC)c1` gave PrPC TRFRET -6.
`Cc1cc(=O)oc2c(C)c(OCC(=O)NC3CC(C)(C)NC(C)(C)C3)ccc12` gave VHR inh abs 2, PrPC TRFRET 4, SARS 3CLpro inh -1 and BJeLR viability 12.
Screening OCC1(CCc2ccccc2)CCN(C/C=C/c2ccccc2)CC1 returned VHR inh abs 56*, PrPC TRFRET 0, SARS 3CLpro inh -6 and BJeLR viability -7.
Screening COC1=CC(C)C2CC3OC(O)CC4C(C)=C(OC)C(=O)C(C2(C)C1=O)C34C (stereo unspecified) returned PrPC TRFRET -2.
Screening Cc1cccc(CSC(Nc2ccc(F)cc2)=C(C#N)C#N)c1 returned VHR inh abs -15, PrPC TRFRET 19, SARS 3CLpro inh -4 and BJeLR viability 19.
For COc1ccc(N(CC(=O)NC2CCCC2)C(=O)CCC(=O)Nc2nc(C)cs2)cc1OC the results were VHR inh abs 53*, PrPC TRFRET 9, SARS 3CLpro inh -1 and BJeLR viability 0.
For O=C(Nc1ccc(-n2cnnn2)cc1)C1CCCCC1 the results were VHR inh abs 52*, PrPC TRFRET 0, SARS 3CLpro inh 0 and BJeLR viability 1.
COc1ccccc1C(=O)c1nc2ccccc2n1C was read as VHR inh abs 58*, PrPC TRFRET 3, SARS 3CLpro inh -5 and BJeLR viability 6.
Screening Cc1cc(NS(=O)(=O)c2ccc(NC(=O)CSc3nnc(-c4ccncc4)n3-c3ccccc3)cc2)nc(C)n1 returned PrPC TRFRET -3.
For COc1cccc(NC(=O)Nc2nc(SC)ns2)c1 the results were VHR inh abs 5, PrPC TRFRET 12, SARS 3CLpro inh 2 and BJeLR viability -11.
O=C(NCCCn1ccnc1)c1ccc(S(=O)(=O)N2CCCCCC2)cc1 was read as VHR inh abs 31, PrPC TRFRET -6, SARS 3CLpro inh 6 and BJeLR viability 4.
`O=[N+]([O-])c1ccc(O)c(-c2cc(C(F)(F)F)nc(-c3ccccc3)n2)c1` gave VHR inh abs 6, PrPC TRFRET 3, SARS 3CLpro inh 3 and BJeLR viability 68*.
Screening COc1cccc(CN(C(=O)/C=C/c2ccc(Cl)cc2)C2CCS(=O)(=O)C2)c1 (stereo unspecified) returned VHR inh abs 51*, PrPC TRFRET 10, SARS 3CLpro inh -3 and BJeLR viability -4.
`O=C(c1ccc(OC2CCN(CCc3ccccc3)CC2)cc1)N1CCCCC1CCCO` (stereo unspecified) gave VHR inh abs 50*, PrPC TRFRET -5, SARS 3CLpro inh -2 and BJeLR viability 5.
`Cc1c(OCC(=O)NC2CC(C)(C)NC(C)(C)C2)ccc2c1oc(=O)c1ccccc12` gave VHR inh abs 53*, PrPC TRFRET -7, SARS 3CLpro inh -8 and BJeLR viability 22.
Cc1nc2nc(SCC(=O)NCCCN3CCCCCC3)nn2c(C)c1Cc1ccccc1 was read as VHR inh abs 17, PrPC TRFRET -12, SARS 3CLpro inh -1 and BJeLR viability -7.
`CC(=O)N1c2ccc(S(=O)(=O)N3CCCC3)cc2CC1C(=O)NCc1ccccc1F` (stereo unspecified) gave VHR inh abs 56*, PrPC TRFRET -2, SARS 3CLpro inh -5 and BJeLR viability -2.
Screening O=C(NCc1ccccc1Cl)/C(=C\c1cccnc1)NC(=O)c1ccccc1 returned VHR inh abs 58*, PrPC TRFRET -12, SARS 3CLpro inh 6 and BJeLR viability -2.
For CN1CCN(Cc2cccc3ncccc23)CC1CCO (stereo unspecified) the results were VHR inh abs 16, PrPC TRFRET -4, SARS 3CLpro inh 2 and BJeLR viability 1.
Screening CN(Cc1ccccc1)C(=O)c1[nH]cnc1C(=O)Nc1ccccc1F returned PrPC TRFRET -3.
Screening CCOC(=O)COc1ccccc1C(=O)c1cnn(-c2ccccc2)c1 returned VHR inh abs 30, PrPC TRFRET 1, SARS 3CLpro inh -6 and BJeLR viability -2.
Screening CC1=C([N+](=O)[O-])C(c2ccccc2Cl)NC(=O)N1 (stereo unspecified) returned VHR inh abs 18, PrPC TRFRET -6, SARS 3CLpro inh -5 and BJeLR viability -2.
For O=C(OCC(=O)N1CCC(Cc2ccccc2)CC1)c1cc(Br)ccc1O the results were PrPC TRFRET 0.
`Cc1cc(C)c2c(CN3CCCCC3)cc(=O)oc2c1` gave VHR inh abs 9, PrPC TRFRET -2, SARS 3CLpro inh 0 and BJeLR viability 9.
`COC(=O)C1=C(C)OC(N)=C(C#N)C1c1c(C)nn(-c2ccccc2)c1Cl` (stereo unspecified) gave VHR inh abs -2, PrPC TRFRET 4, SARS 3CLpro inh 0 and BJeLR viability -14.
Screening COc1ccc(C(C(=O)NC2CCCCC2)N(C(=O)CCl)c2ccc(OC)cc2)cc1 (stereo unspecified) returned VHR inh abs -4, SARS 3CLpro inh 9 and BJeLR viability 118*.
For N/C(Cc1ccc([N+](=O)[O-])cc1)=N\OC(=O)c1ccccc1F the results were VHR inh abs 57*, PrPC TRFRET -7, SARS 3CLpro inh -4 and BJeLR viability -3.
For Cc1ccc(S(=O)(=O)N2CCN(C(=O)COC(=O)CSc3cc(C)ccc3C)CC2)c(C)c1 the results were PrPC TRFRET -1.
Cc1cccc(N(C(=O)CNC(=O)c2cccs2)C(C(=O)NC2CCCC2)c2ccncc2)c1 (stereo unspecified) was read as VHR inh abs -3, PrPC TRFRET 4, SARS 3CLpro inh -2 and BJeLR viability 5.
`COc1ccc(CCN2CC(C(=O)NCCc3ccc(C(F)(F)F)cc3)CCC2=O)cc1` (stereo unspecified) gave VHR inh abs -6, PrPC TRFRET 0, SARS 3CLpro inh 1 and BJeLR viability 5.
`COc1ccccc1-c1nnc2sc(-c3ccc(N(C)C)cc3)nn12` gave VHR inh abs 49, PrPC TRFRET 9, SARS 3CLpro inh 3 and BJeLR viability 53*.
